From PubChem BioAssay (NCI)
About 79,000 compounds went through this panel and 15% of them were active in at least one assay; those are over-represented in the sample as a whole. No stated cut-off is given here; in the data, active means growth inhibition above about 70%; inactive means the rest.

What was measured:
[1] = NCI Yeast Anticancer Drug Screen. Data for the rad52 strain (AID 147);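 further: 0% = growth of vehicle-treated control cultures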; details: S. cerevisiae rad52 mutant growth inhibition, active compounds read high
Method in brief: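 DNA repair-defective yeast; compound exposure; growth scored against vehicle controls.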

[2] = NCI Yeast Anticancer Drug Screen. Data for the wt1 strain (AID 149);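 further: 0% = growth of vehicle-treated wt1 cultures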; details: S. cerevisiae wt1 strain (SPY 50644) growth inhibition, active compounds read high
Method in brief: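 Vehicle-normalised growth inhibition; strain wt1; compound exposure.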

[3] = NCI Yeast Anticancer Drug Screen. Data for the rad50EPP+ strain (AID 151);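 further: 0% = growth of vehicle-treated control cultures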; details: S. cerevisiae rad50 mutant strain, active compounds read high
Method in brief: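 rad50EPP+ yeast treated with test compounds. Readout: growth vs vehicle control.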

[4] = NCI Yeast Anticancer Drug Screen. Data for the mgt1 strain (AID 153); details: S. cerevisiae mgt1 mutant growth inhibition, active compounds read high
Method in brief: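 Growth inhibition relative to vehicle controls was scored for the mgt1 yeast strain after compound exposure.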

[5] = NCI Yeast Anticancer Drug Screen. Data for the rad50 strain (AID 155);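 further: 0% = growth of vehicle-only cultures of the same strain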; details: S. cerevisiae rad50 strain growth inhibition, active compounds read high
Method in brief: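 A DNA repair-deficient yeast mutant serves as the test organism; compound-induced growth inhibition is calculated against vehicle-treated cells.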

[6] = NCI Yeast Anticancer Drug Screen. Data for the mec2-1 strain (AID 157); details: S. cerevisiae mec2-1 strain, active compounds read high
Method in brief: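 Growth inhibition is read against vehicle-treated controls after compound exposure of the mec2-1 yeast strain, which is defective in DNA damage repair or cell cycle control.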

[7] = NCI Yeast Anticancer Drug Screen. Data for the rad14 strain (AID 159);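 further: 0% = growth of vehicle-treated control cultures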; details: S. cerevisiae rad14 strain growth inhibition, active compounds read high
Method in brief: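 Vehicle-treated cultures served as the baseline for growth inhibition of a DNA repair-mutant yeast strain exposed to each compound.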

[8] = at 5.0 µM (retest, dose inferred, filed as 0.5)
[9] = at 50.0 µM (retest, dose inferred, filed as 5.0)

Measured: growth inhibition

C[C@H](CCC(=O)NN)[C@H]1CC[C@H]2[C@@H]3CC[C@@H]4C[C@H](O)CC[C@]4(C)[C@H]3CC[C@]12C
inactive: [1]; at 1.2 µM -2% | [1]; at 3.7 µM 0% | [1]; at 11.0 µM 0% | [1]; at 33.0 µM 6% | [1]; at 100.0 µM 10% | [2]; at 1.2 µM 1% | [2]; at 3.7 µM 0% | [2]; at 11.0 µM 0% | [2]; at 33.0 µM 0% | [2]; at 100.0 µM 3% | [3]; at 1.2 µM 0% | [3]; at 3.7 µM 4% | [3]; at 11.0 µM 4% | [3]; at 33.0 µM 6% | [3]; at 100.0 µM 18% | [4]; at 1.2 µM 0% | [4]; at 3.7 µM -1% | [4]; at 11.0 µM 1% | [4]; at 33.0 µM -1% | [4]; at 100.0 µM 2% | [5]; at 1.2 µM 1% | [5]; at 3.7 µM 1% | [5]; [8] 12% | [5]; at 11.0 µM 9% | [5]; at 33.0 µM -1% | [5]; [9] 45% | [5]; at 50.0 µM 60% | [5]; at 100.0 µM 5% | [6]; at 1.2 µM 3% | [6]; at 3.7 µM 3% | [6]; [8] 0% | [6]; at 11.0 µM 3% | [6]; at 33.0 µM 5% | [6]; [9] 7% | [6]; at 50.0 µM 40.2% | [6]; at 100.0 µM 17% | [7]; at 1.2 µM 0% | [7]; at 3.7 µM -3% | [7]; at 11.0 µM 0% | [7]; at 33.0 µM -5% | [7]; at 100.0 µM 12%
